According to PubChem BioAssay AID489036 (National Center for Advancing Translational Sciences (NCATS), 2010):
Where “and” joins values, the source holds several entries; their conditions need not be identical. Identical values can stand only once. Records with an inconclusive call do not appear. Values without a mark were called inactive. Calls of active or inactive are those of the source. Calls follow the shape of the dose curve; as a rule, active = well fitted inhibition curve with a large enough effect; inconclusive = small, poorly fitted or top-dose-only effect, or effect the other way; inactive = flat fitted curve, though single readings scatter.

Assay: VP16 selectivity assay for inhibitors of ROR gamma transcriptional activity
Settings: Drosophila Schneider Gal4-VP16 UAS-luciferase reporter, 20 h; series mostly up to 92.2 µM; activity change, negative = inhibition: at the top concentration
Summary of the method: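 Drosophila Schneider cells stably expressing a Gal4-VP16 fusion under a metallothionein promoter and a UAS-driven Photinus luciferase reporter. Compound preincubated 1 hr, copper sulfate added (700 uM final), then 20 hr at ambient temperature before luminescence read.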

Row | SMILES | activity change, negative = inhibition [%] | Potency
1 | COc1cc(O)c(C(CC(=O)N(Cc2ccccc2)Cc2ccccc2)c2ccc3c(c2)OCO3)c(OC)c1 (stereo not drawn) | -7.83 | 
2 | COc1cc(OC)c(C(c2ccccc2)C(C)(C)C(=O)N2CC(C)CC(C)C2)c(OC)c1 (stereo not drawn) |  | 18.2 µM (active)
3 | COc1cc(OC)c(C(CC(=O)N2CC(C)CC(C)C2)c2ccc3c(c2)OCO3)c(OCC(N)=O)c1 (stereo not drawn) | -8.5 | 
4 | COc1cc(O)c(C(CC(=O)N2CCCC2)c2ccc3c(c2)OCO3)c(OC)c1 (stereo not drawn) | -4.65 | 
5 | COCC1CCCCN1C(=O)c1cc(COc2ccc3ncccc3c2)on1 (stereo not drawn) |  | 16.2 µM (active)
6 | COc1cc(OC)c(C(CC(=O)N2CCCC(C)C2)c2ccc3c(c2)OCO3)c(OC)c1 (stereo not drawn) |  | 51.2 µM (active)
7 | COc1cc(O)c(C(CC(=O)N2CCCC(c3ccccc3)C2)c2ccc3c(c2)OCO3)c(OC)c1 (stereo not drawn) | -14.8 | 
8 | CC(C)(C)OC(=O)N1CCC[C@H]1C(=O)N1CCC(C(=O)N[C@H](Cc2ccccc2)C(=O)NCc2ccc(F)cc2)CC1 | -14.9 | 
9 | COc1cc(O)c(C(CC(=O)N2CCCC(C)C2)c2ccc(C(C)C)cc2)c(OC)c1 (stereo not drawn) |  | 25.7 µM (active)
10 | COc1cc(O)c(C(CC(=O)N2CCCC(C)C2)c2ccccc2OC)c(OC)c1 (stereo not drawn) | -19.2 | 
11 | COc1cc(O)c(C(CC(=O)N2CCCC(CN3CCCCC3)C2)c2ccc3c(c2)OCO3)c(OC)c1 (stereo not drawn) | -3.73 | 
12 | O=C(CCCN1C(=O)/C(=C/c2ccccc2Cl)SC1=S)Nc1cccnc1 |  | 28.8 µM (active)
13 | COC(=O)c1ccc(OCC(=O)c2ccc(O)cc2O)cc1 |  | 2.04 µM (active)
14 | COc1cc(O)c(C(CC(=O)N2CCC(c3ccccc3)CC2)c2ccc(OC)c(OC)c2)c(OC)c1 (stereo not drawn) | -1.5 | 
15 | COc1ccc(C(=O)Nc2cc(-c3ccc(C)cc3)no2)cc1 | -29 | 
16 | COc1cc(O)c(C(CC(=O)N2CCC(c3ccccc3)CC2)c2ccc3c(c2)OCO3)c(OC)c1 (stereo not drawn) |  | inactive
17 | COc1cc(O)c(C(CC(=O)N2CCC(C)CC2)c2ccc(OC)c(OC)c2)c(OC)c1 (stereo not drawn) | 23 | 
18 | COc1cc(O)c(C(CC(=O)N2CCC(Cc3ccccc3)CC2)c2ccc(OC)c(OC)c2)c(OC)c1 (stereo not drawn) | -5.36 | 
19 | COc1cc(O)c(C(CC(=O)N2CCC[C@H](C)C2)c2ccc3c(c2)OCO3)c(OC)c1 (stereo partly drawn) |  | inactive
20 | COc1cc(O)c(C(CC(=O)N2CCC(C)CC2)c2ccc(C)cc2)c(OC)c1 (stereo not drawn) | 11.5 | 
21 | COc1cc(O)c(C(CC(=O)N2CCCC(C(=O)c3ccccc3)C2)c2ccc3c(c2)OCO3)c(OC)c1 (stereo not drawn) | 4.06 | 
22 | COc1ccccc1CNC(=O)[C@@H](NC(=O)C1CCN(C(=O)[C@@H]2CCCN2C(=O)OC(C)(C)C)CC1)C(C)C | 6.66 | 
23 | CC1=C(\C=C/C(C)=C/C=C\C(C)=C\C(=O)O)C(C)(C)CCC1 |  | 8.48 µM (active)
24 | COc1cc(O)c(C(CC(=O)N2CCC(c3ccccc3)CC2)c2ccc(C)cc2)c(OC)c1 (stereo not drawn) | -9.66 | 
25 | O=C(/C=C/c1ccc(S(=O)(=O)N2CCOCC2)cc1)NC(=S)Nc1ccc(N2CCOCC2)cc1 |  | 20.4 µM (active)
26 | CCOc1cccc(-c2cc(-c3n[nH]c(=S)n3CC)c3ccccc3n2)c1 |  | 2.29 µM (active) and 4.07 µM (active)
27 | COc1ccc(C(CC(=O)N2CCCC(C)C2)c2ccccc2)cc1 (stereo not drawn) | -64.7 | 
28 | COC(=O)Cn1c(CN2CCc3ccccc3C2)nc2c1c(=O)n(C)c(=O)n2C |  | 9.11 µM (active)
